Records with an inconclusive call do not appear. Calls of active or inactive are those of the source. The call rests on the fitted dose curve; in most records, active means well fitted curve in the direction sought with a large enough effect; inconclusive means small, poorly fitted or top-dose-only effect, or another doubt; inactive means no such curve, though single readings can be large; an effect the other way counts as inactive or inconclusive.

Experiment [1] is described as follows: Quantitative High-Throughput drug screen in 47 multiple myeloma cell lines against the NCATS MIPE library collection: Karpas417_ECACC cell viability assay (AID 1918961). The conditions noted are these: Karpas417 myeloma viability, CellTiter-Glo ATP luminescence, 48 h; viability (% of DMSO): at 45.8 µM (top of the series). In a few lines:
(§1)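 Myeloma cells (500 per well) were exposed to MIPE 4.0 compounds by pin transfer and incubated 48 hours at 37C, 5% CO2. Viability was read as ATP by CellTiter-Glo luminescence, normalised to DMSO (100%) and media-only (0%) wells.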

The nature of experiment [2]: Quantitative High-Throughput drug screen in 47 multiple myeloma cell lines against the NCATS MIPE library collection: JIM3_ECACC cell viability assay (AID 1918963; further: nearly all actives have a fitted effect of over 35% in size). In a few lines: (§2)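 CellTiter-Glo luminescence (ATP) after 48 h compound exposure, 37C/5% CO2; 500 cells/well; MIPE 4.0 approved/investigational drugs pinned in; DMSO = 100%, media only = 0% viability.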
A short description of experiment [3]: Quantitative High-Throughput drug screen in 47 multiple myeloma cell lines against the NCATS MIPE library collection: JIM1_ECACC cell viability assay (AID 1918964). In a few lines: as §1
A short description of experiment [4]: Quantitative High-Throughput drug screen in 47 multiple myeloma cell lines against the NCATS MIPE library collection: INA6_PLB cell viability assay (AID 1918965; further: nearly all actives have a fitted effect of over 55% in size). Put shortly: as §1
A short description of experiment [5]: Quantitative High-Throughput drug screen in 47 multiple myeloma cell lines against the NCATS MIPE library collection: JJN3_DSMZ cell viability assay (AID 1918966; further: nearly all actives have a fitted effect of over 50% in size). Put shortly: as §1
Experiment [6] can be described thus: Quantitative High-Throughput drug screen in 47 multiple myeloma cell lines against the NCATS MIPE library collection: Karpas25_ECACC cell viability assay (AID 1918968; further: nearly all actives have a fitted effect of over 35% in size). In a few lines:
as §1

Experiment [7] can be described thus: Quantitative High-Throughput drug screen in 47 multiple myeloma cell lines against the NCATS MIPE library collection: KMS12BM_JCRB cell viability assay (AID 1918971). Further: nearly all actives have a fitted effect of over 35% in size. In a few lines:
(§3)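 Approved and investigational drugs from MIPE 4.0 were added by pin tool to 500 cells per well. After 48 hours at 37C, ATP-based CellTiter-Glo luminescence indicated remaining viability.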

Experiment [8] in a line: Quantitative High-Throughput drug screen in 47 multiple myeloma cell lines against the NCATS MIPE library collection: KMS12PE_JCRB cell viability assay (AID 1918972). Further: nearly all actives have a fitted effect of over 30% in size. In a few lines: as §1
A short description of experiment [9]: Quantitative High-Throughput drug screen in 47 multiple myeloma cell lines against the NCATS MIPE library collection: KMS21BM_JCRB cell viability assay (AID 1918974). As to conditions: ATP luminescence, 48 h; viability: at 45.8 µM (top of the series). In a few lines:
as §1

A short description of experiment [10]: Quantitative High-Throughput drug screen in 47 multiple myeloma cell lines against the NCATS MIPE library collection: MMM1_PLB cell viability assay (AID 1918976). Further: nearly all actives have a fitted effect of over 35% in size. Put shortly:
(§4)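 Myeloma cells (500/well) treated with MIPE 4.0 compounds for 48 h at 37 °C, 5% CO2. Viability read as ATP via CellTiter-Glo luminescence after 5 min at RT; DMSO-only wells = 100%, media-only = 0% viability.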

Experiment [11] can be described thus: Quantitative High-Throughput drug screen in 47 multiple myeloma cell lines against the NCATS MIPE library collection: MOLP8_DSMZ cell viability assay (AID 1918977). Further: nearly all actives have a fitted effect of over 45% in size. In a few lines:
as §4

Experiment [12] can be described thus: Quantitative High-Throughput drug screen in 47 multiple myeloma cell lines against the NCATS MIPE library collection: NCIH929_DSMZ cell viability assay (AID 1918978). Further: nearly all actives have a fitted effect of over 35% in size. Put shortly:
as §4

Experiment [13] is described as follows: Quantitative High-Throughput drug screen in 47 multiple myeloma cell lines against the NCATS MIPE library collection: KMS26_JCRB cell viability assay (AID 1918975). Further: nearly all actives have a fitted effect of over 45% in size. Put shortly: as §3
Experiment [14] is described as follows: Quantitative High-Throughput drug screen in 47 multiple myeloma cell lines against the NCATS MIPE library collection: OCIMY1_PLB cell viability assay (AID 1918979). Further: nearly all actives have a fitted effect of over 35% in size. In a few lines:
as §4

A short description of experiment [15]: Quantitative High-Throughput drug screen in 47 multiple myeloma cell lines against the NCATS MIPE library collection: KHM11_PLB cell viability assay (AID 1918962). Further: nearly all actives have a fitted effect of over 35% in size. Put shortly: as §2
Experiment [16] in a line: Quantitative High-Throughput drug screen in 47 multiple myeloma cell lines against the NCATS MIPE library collection: H1112_PLB cell viability assay (AID 1918967; further: nearly all actives have a fitted effect of over 30% in size). Put shortly: as §1
Experiment [17] in a line: Quantitative High-Throughput drug screen in 47 multiple myeloma cell lines against the NCATS MIPE library collection: KMS27_JCRB cell viability assay (AID 1918970). Further: nearly all actives have a fitted effect of over 30% in size. As to conditions: KMS27 myeloma cells, CellTiter-Glo ATP viability, 48 h; viability (% of DMSO): at 45.8 µM (top of the series). Put shortly: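 ATP-based viability (CellTiter-Glo luminescence) is measured in cells treated 48 h with approved and investigational drugs at 37 °C. Controls are DMSO-only wells for full viability and media-only wells for none.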

The nature of experiment [18]: Quantitative High-Throughput drug screen in 47 multiple myeloma cell lines against the NCATS MIPE library collection: KMS20_JCRB cell viability assay (AID 1918973). Further: nearly all actives have a fitted effect of over 45% in size. Put shortly:
as §1
Potency means the concentration at half of the fitted maximal effect.

With `CNC(=O)c1cccc(-c2ccc3c(N4CCOC[C@H]4C)nc(N4CCOC[C@H]4C)nc3n2)c1`, the Potency was 52.6 nM (active) in experiment [1]; 41.8 nM (active) in experiment [2]; 13.2 nM (active) in experiment [3]; 526 nM (active) in experiment [4]; 74.3 nM (active) in experiment [5]; 74.3 nM (active) in experiment [6]. In addition, the Potency was 16.6 nM (active) in experiment [7]; 469 nM (active) in [8]; 166 nM (active) in experiment [9]; 16.6 nM (active) in experiment [10]; 23.5 nM (active) in [11]; 16.6 nM (active) in experiment [12].

As to `C[C@](Cc1c[nH]c2ccccc12)(NC(=O)OC1C2CC3CC(C2)CC1C3)C(=O)NC[C@H](NC(=O)CCC(=O)O)c1ccccc1` (some centres undefined), the Potency result in experiment [2], in experiment [3], in experiment [5], in [9], in experiment [13] and in [11] was “inactive” throughout. Besides, the Potency entry in experiment [14] was “inactive”.

For `N#CC(=C(N)Sc1ccc(N)cc1)c1ccccc1C(F)(F)F`, the Potency was 418 nM (active) in experiment [15]; 5900 nM (active) in experiment [2]; 3320 nM (active) in [16]; 13200 nM (active) in experiment [6]; 469 nM (active) in experiment [18]; 1050 nM (active) in [12]. The Potency entry in experiment [17] and in experiment [8] was “inactive” in each case.

Take `COc1cc(C[C@@H](CO)[C@H](CO)Cc2ccc(O)c(OC)c2)ccc1O`: the Potency is 5900 nM (active) in experiment [1]; 1180 nM (active) in experiment [15]; 2640 nM (active) in experiment [2]; 372 nM (active) in [16]; 418 nM (active) in experiment [6]; 3720 nM (active) in [8]. Besides, the results for the Potency in experiment [18], in experiment [13] and in [12] were 526 nM (active), 1320 nM (active) and 590 nM (active), respectively. In addition, in experiment [14], the Potency result is “inactive”.

With `CNC(=O)Nc1ccc(-c2nc(N3CC4CCC(C3)O4)c3cnn(C4CCC5(CC4)OCCO5)c3n2)cc1`, the Potency in experiment [1] was 6.6 nM (active); in experiment [2] it was 418 nM (active); in experiment [5], 11.8 nM (active); in experiment [6], 10.5 nM (active); in experiment [7], 6.6 nM (active); in experiment [8], 74.3 nM (active). For the same compound, the Potency is 10.5 nM (active) in experiment [18], 41.8 nM (active) in experiment [9], 9.3 nM (active) in [11] and 935 nM (active) in experiment [14].

As to `CN1CCc2c(c3ccccc3n2Cc2ccc(C(=O)NO)cc2)C1`, the Potency in experiment [1] is 20900 nM (active); in experiment [2] it was 23500 nM (active); in experiment [4], 4690 nM (active); in experiment [5], 18700 nM (active); in experiment [16] it was 16600 nM (active); in experiment [6], 10500 nM (active). The Potency in experiment [13] is 20900 nM (active); in experiment [12] it was 10500 nM (active).

Take `Cc1cnc(Nc2ccc(CN3CCOCC3)cc2)nc1Nc1cccc(S(=O)(=O)NC(C)(C)C)c1`: the Potency in experiment [2] was 2640 nM (active); in experiment [5], 6620 nM (active); in experiment [16], 3320 nM (active); in [6] it was 1320 nM (active); in experiment [7], 3320 nM (active); in [18], 2640 nM (active). In addition, the Potency was 13200 nM (active) in experiment [13], 10500 nM (active) in [10], 2090 nM (active) in experiment [11] and 1660 nM (active) in [12].

For `COc1ccc2cc([S+]([O-])Cc3ncc(C)c(OC)c3C)nc2c1`, the Potency entry in experiment [2], in experiment [3], in [5], in [16], in [7] and in [18] was “inactive” in each case. Besides, the Potency entry in [12] and in [14] was “inactive” in each case. The Potency in experiment [6] was 16600 nM (active).

For the compound `NC1=N[C@H]2[C@H](CS[C@H]2CCCCC(=O)O)N1`, the Potency entry in [15], in experiment [2], in experiment [4], in experiment [16], in [6] and in [17] was “inactive” throughout. Moreover, the Potency result in [7], in experiment [8], in [13], in experiment [11], in [12] and in experiment [14] was “inactive” in each case.

`CCOc1cc2c(c(F)c1OCC)C(=N)N(CC(=O)c1cc(N3CCOCC3)c(OC)c(C(C)(C)C)c1)C2`: the Potency entry in [1] is “inactive”. The Potency in [2] is 9350 nM (active); in [4], 11800 nM (active); in [5] it was 18700 nM (active); in [16] it was 11800 nM (active); in [6] it was 9350 nM (active); in experiment [7], 18700 nM (active). Besides, the Potency in experiment [13] is 18700 nM (active); in experiment [12], 14800 nM (active); in experiment [14], 20900 nM (active).

Consider `CCc1cc(C(C)=NOCc2ccc(C3CCCCC3)c(C(F)(F)F)c2)ccc1CN1CC(C(=O)O)C1`, for which the figures for the Potency in experiment [1], in [16] and in experiment [7] were 59 nM (active), 14800 nM (active) and 18700 nM (active), respectively. For the same compound, the Potency entry in experiment [11] and in experiment [14] was “inactive” each time.

Turning to `COc1cc2ncnc(Nc3cccc(Br)c3)c2cc1OC`, the Potency in experiment [15] is 16600 nM (active); in experiment [2] it was 2640 nM (active); in experiment [4], 3320 nM (active); in [5], 20900 nM (active); in experiment [6] it was 526 nM (active); in experiment [17], 23500 nM (active). The Potency in experiment [7] is 41.8 nM (active); in [8] it was 14800 nM (active); in experiment [18] it was 743 nM (active); in experiment [13], 16600 nM (active); in experiment [11], 20900 nM (active).

Consider `NS(=O)(=O)OC[C@@H]1C[C@@H](n2ccc3c(N[C@H]4CCc5ccccc54)ncnc32)C[C@H]1O`, for which the Potency entry in experiment [1] was “inactive”. Moreover, the Potency in experiment [2] is 13200 nM (active); in experiment [4] it was 118 nM (active); in experiment [6], 833 nM (active); in [7], 6620 nM (active); in [13] it was 2640 nM (active); in experiment [12], 833 nM (active).

Values taken from PubChem BioAssay (NCATS).
